High-throughput results (PubChem)
BoNT F protease = BoNT/F light chain protease inhibitors, primary screen, biochemical, flow cytometry, MLPCN library | Botulinum neurotoxin type F light chain protease (Clostridium botulinum) | Multiplex microsphere protease cleavage assay | hit rate 0.22% among 360,000 | inhibition, % at 10 µM; in the data active = inhibition above about 35%, passing the limit was not always enough; inconclusive = no clear call, values can overlap the other calls
BoNT A protease = BoNT/A light chain protease inhibitors, primary screen, biochemical, flow cytometry, MLPCN library; inhibition, % at 10 µM; AID 588499, 2011; multiplex microsphere protease substrate cleavage; Botulinum neurotoxin type A light chain protease (Clostridium botulinum A str. ATCC 3502); hit rate 0.17% among 360,000
Anthrax LF prot = Bacillus anthracis LF protease inhibitors, primary screen, biochemical, multiplex microsphere, MLPCN library. multiplex microsphere protease cleavage assay. inhibition, % at 10 µM. hit rate 0.12% among 360,000. AID 588501, 2011
PfHsp40 rescue = rescue of yeast from PfHsp40 toxicity, primary screen, S. cerevisiae, ATP luminescence. AID 504582, 2011. hit rate 0.68% among 340,000. growth rescue, % at 12.5 µM. S. cerevisiae expressing PfHsp40, growth rescue; in the data active = growth rescue above about 28%, passing the limit was not always enough; inconclusive = no clear call, values can overlap the other calls;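 note: yeast W303a lacking pdr1 and pdr3 grown in galactose medium; growth measured after three days at 30 °C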
MazEF act = activators of E. coli MazEF toxin-antitoxin RNase, primary screen, biochemical, fluorescence, uHTS. Endoribonuclease toxin MazF (Escherichia coli (strain K12)), P0AE70. FAM/BHQ RNA-DNA oligo cleavage fluorescence, 5 h. activation, % at 20 µM. hit rate 0.32% among 350,000. AID 504720, 2011; in the data active = activation above about 50%
Bead autofluor = compound fluorescence in toxin protease inhibitor counterscreen | fluorescence intensity (no concentration beside the values) | compound autofluorescence counterscreen, microsphere flow cytometry; active compounds read high | AID 624483 | hit rate 3.1% among 360,000; in the data active = fluorescence intensity above about 16000; inconclusive = no clear call, values can overlap the other calls
Hits are given with their value; – = inactive; ? = inconclusive; · = no result shown. The list is not random: actives were taken first. Their share in the collection is about 4.3%. Cut-off read from the data, not from the text of the source, unless noted: active = inhibition above about 30%; inconclusive = no clear call, values can overlap the other calls; inactive = below that.

SMILES	BoNT F protease	BoNT A protease	Anthrax LF prot	PfHsp40 rescue	MazEF act	Bead autofluor
COc1cccc(CN2CCSCC2)c1OC	–	–	–	–	–	–
COc1cccc(-c2sc3ccc(OC)cc3c2-c2ccc(OCCN3CCCC3)cc2)c1	–	–	–	40	–	–
O=C(Nc1cccc2cccnc12)c1ccc(Cl)cc1	–	–	–	–	–	–
O=c1[nH]c(Cc2ccccc2)nc2c1oc1ccccc12	–	–	–	–	–	21955
CCOC(=O)c1c(-c2ccccc2)csc1NC(=O)c1ccc(N2C(=O)CCC2=O)cc1	–	–	–	–	–	22792
O=C(Nc1nncs1)c1cccc(S(=O)(=O)N2CCOCC2)c1	–	–	–	–	–	16353
O=c1[nH]c2cccnc2n1Cc1ccco1	–	?	–	–	–	21423
COc1ccccc1NS(=O)(=O)c1cccc(C(=O)NCC(c2ccccc2OC)N2CCCC2)c1 (stereo unspecified)	–	–	–	–	–	20056
COc1ccc(-c2noc(CCC(=O)NC3CCCCCC3)n2)cc1OC	–	–	–	·	–	–
Cc1ccc2c(c1C)-c1c(ccc(C)c1C)C(=O)C2=O	–	–	–	171	–	–
O=C(Cc1ccccc1)N/N=C/c1ccc(-c2ccc([N+](=O)[O-])cc2)o1	–	–	–	–	348	–
COc1ccc(NC(=O)c2nc[nH]c2C(=O)N[C@@H](C)C(=O)OC(C)(C)C)cc1	–	–	–	–	–	–
Cc1ccc2sc(N(CCCN(C)C)C(=O)c3ccc(S(=O)(=O)N4CCc5ccccc5C4)cc3)nc2c1C	–	–	–	79	–	–
Cc1onc(-c2ccccc2Cl)c1C(=O)O/N=C(\N)c1ccccc1	–	–	–	–	–	16593
N#CC(c1ccncc1)(c1ncc(C(F)(F)F)cc1Cl)N1CCOCC1 (stereo unspecified)	–	–	–	–	–	–
COC(=O)[C@H](CCSC)NC(=O)NCc1cccs1	–	–	–	–	–	–
CCNC(=S)N/N=C/c1sc(N2CCCCC2)nc1-c1cccs1	?	?	?	–	257	–
CCOC(=O)N(C)c1ccc(C(O)(C(=O)OCC)C(F)(F)F)cc1 (stereo unspecified)	–	–	–	–	–	22785
CCOC(=O)Cc1ccc(Nc2nc(NCc3ccccc3)nc3ccsc23)cc1	–	–	–	·	·	–
Nc1nnc(-c2ccc(F)cc2)s1	–	–	–	–	–	–
CCOc1ccccc1-c1nnc(SCC(=O)NC2CC2)n1CC	–	–	–	–	–	?
CCCCCN1C(=O)/C(=C/c2c(N3CCc4ccccc4C3)nc3ccccn3c2=O)SC1=S	–	–	–	–	–	21934
CCCSC1=C(C#N)C(c2ccccc2OCC)CC(=O)N1 (stereo unspecified)	–	–	–	–	–	23587
COc1cccc(OC)c1C(=O)Nc1nc(N)n(-c2ccccc2)n1	–	–	–	–	–	17413
Cc1nc2c(C(=O)NCc3ccco3)cnn2c(C)c1Cc1ccc(F)cc1Cl	–	?	–	–	–	21933
SMILES	BoNT F protease	BoNT A protease	Anthrax LF prot	PfHsp40 rescue	MazEF act	Bead autofluor
O=C(CSc1ncn[nH]1)c1ccc2c(c1)OCCO2	–	–	–	–	–	–
Brc1ccc2ncnc(Nc3ccc(N4CCOCC4)cc3)c2c1	–	–	–	–	–	–
c1csc(-c2ncc3ccccn23)c1	–	–	–	–	–	–
O=C(c1ccc2nc3ccccc3c(=O)n2c1)N1CCN(Cc2ccc3c(c2)OCO3)CC1	–	–	–	–	–	–
CCOC(=O)c1c(C)n(C)c2ccc(O)c(CN(C)C)c12	–	–	–	–	–	–
CC(C)(C)NC(=O)CSc1n[nH]c(=O)n1-c1ccccc1	–	–	–	–	–	20863
Cc1c(C(=O)NCCSCc2ccc(F)cc2)cnn1-c1ccc(Cl)cc1	–	–	?	43	–	–
CC(=O)O[C@@H]1[C@@H](O)[C@@H](O)[C@H](Oc2c(-c3ccc(O)cc3)oc3c(CC=C(C)C)c(O)cc(O)c3c2=O)O[C@H]1C	·	·	·	·	–	·
CC1CC(=O)N(CC(=O)Nc2ccc3c(c2)OCCO3)c2ccccc2S1 (stereo unspecified)	–	–	–	–	–	16421
COc1ccc(Cl)cc1NC(=O)Nn1cnnc1	–	–	–	–	–	16503
COc1ccccc1-c1sc2cc3c(cc2c1C#Cc1cncn1C)OCO3	–	–	–	246	–	–
O=C1C(=O)c2ccc(-c3ccccc3)cc2-c2ccccc21	–	–	–	–	–	16446
Nc1ncnc2c1nc(Sc1ccc(Cl)cc1)n2[C@@H]1O[C@@H]2COP(=O)(O)O[C@H]2[C@H]1O	–	–	–	–	–	–
CCCn1c(SCC(=O)c2[nH]c(C)c(C(C)=O)c2C)n[nH]c1=O	–	–	–	–	–	–
c1ccc(CCNc2c3c(nc4ncnn24)CCC3)cc1	–	–	–	–	–	22631
COc1ccccc1OCC(=O)Nc1ccc(NC(=O)COc2ccccc2OC)cc1	–	–	–	–	–	–
O=C(c1ccc(Cn2cc(Cl)cn2)cc1)N1CCN(c2ccccc2)CC1	–	–	–	–	–	–
OC(CCCCN1CCCCC1)c1ccccc1 (stereo unspecified)	–	?	–	–	–	22737
CCOC(=O)[C@@H]1[C@H]2COc3cc(OC)ccc3[C@@H]2N2C(=O)N(c3cccc(C)c3)C(=O)[C@]12C	–	–	–	64.7	–	–
N#C/C(=C/c1ccc(N2CCCCCC2)o1)c1cccc(F)c1	–	–	–	–	–	28830
CN(C)NC(=S)Nc1ccc2nc(-c3ccccn3)c(-c3ccccn3)nc2c1	–	–	–	–	–	–
COc1cc(/C=N/NC(=O)c2ccc(O)cc2)ccc1Oc1ccc([N+](=O)[O-])cn1	–	–	–	–	–	–
CCCCCCCCNC(=O)c1cccnc1SCC(=O)Nc1ccccc1OC	–	–	–	–	–	–
COC(=O)c1noc(-c2ccc(C)cc2)n1	–	–	–	–	–	23185
